Here are results for 16 molecules from PubChem BioAssay (NCATS).

Molecules are shown by their SMILES. Results filed as inconclusive are left out. Unmarked numbers belong to inactive results. Calls come from the whole dose curve; as a rule, active = well fitted inhibition curve with a large enough effect; inconclusive = small, poorly fitted or top-dose-only effect; inactive = no such curve, though single readings can be large or run the other way. *1 amine or outer side, *2 acyl side, *3 side chain or, on linkers, in order; H or OH if unused. Where a SMILES comes first, the peptide text is derived from it. Bridges are numbered along the chain shown (N, C = ends). [ ]: non-standard residue; d: D form. The star is where a group is joined. ξ: configuration not given here. ΔAla(3-NHCONH2) = NC(=O)NC=C(N)C(=O)O; X2 = NC1=NCCC(C(N[*:1])C(=O)[*:2])N1; ξβ3hOrn = NCCCC(N)CC(=O)*; Dap = NC[CH](N)C(=O)O
% is set by controls: 0 for no effect and ±100 for the full control effect.

The target of the test is Cytochrome P450 3A7 (Homo sapiens) (UniProt P24462). Put plainly: Cytochrome P450 family 3 subfamily A member 7 (CYP3A7) small molecule antagonists: luciferase biochemical qHTS assay (AID 1963596). Note: nearly all actives have a fitted effect of over 40% in size. The following applies: P450-Glo CYP3A7 enzyme luminescence, 1 h; series mostly up to 57.4 µM; activity change, negative = inhibition: at the top concentration. In short, it runs like this: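 Enzyme-substrate mix + cpd (DMSO), 10 min RT; + NADPH regen system, 1 h RT; + luciferin detection reagent, 20 min RT; luminescence read. Proluciferin substrate, P450-Glo format, 1536-well qHTS.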
Cytochrome P450 3A7 (Homo sapiens), sequence (P24462 whole entry, looked up): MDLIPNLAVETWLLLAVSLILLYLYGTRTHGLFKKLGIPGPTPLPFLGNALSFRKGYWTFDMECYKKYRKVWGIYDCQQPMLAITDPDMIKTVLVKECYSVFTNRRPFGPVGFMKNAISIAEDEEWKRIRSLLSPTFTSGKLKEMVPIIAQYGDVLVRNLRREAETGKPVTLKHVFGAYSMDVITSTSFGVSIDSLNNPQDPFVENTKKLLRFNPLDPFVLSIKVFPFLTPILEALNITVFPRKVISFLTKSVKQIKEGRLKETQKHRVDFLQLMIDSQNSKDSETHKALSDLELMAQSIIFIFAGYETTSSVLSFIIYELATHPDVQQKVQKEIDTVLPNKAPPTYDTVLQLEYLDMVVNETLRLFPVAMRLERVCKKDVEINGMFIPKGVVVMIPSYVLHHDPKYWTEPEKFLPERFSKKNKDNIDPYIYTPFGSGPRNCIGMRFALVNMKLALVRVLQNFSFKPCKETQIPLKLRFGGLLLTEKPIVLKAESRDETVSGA
On to `NCCCC(N)CC(=O)NCC1NC(=O)C(CO)NC(=O)C(N)CNC(=O)C(C2CCN=C(N)N2)NC(=O)C(=CNC(N)=O)NC1=O` (stereo not drawn) (H-[Dap]S[Dap](ξβ3hOrn)[ΔAla(3-NHCONH2)][X2]; lactam 1-C; configuration not given here), for which the activity change, negative = inhibition was 0.114% [at 0.91 µM].
The figure for `CC1(C)[C@@H](OC(=O)CCC(=O)O)CC[C@]2(C)[C@H]3C(=O)C=C4[C@@H]5C[C@@](C)(C(=O)O)CC[C@]5(C)CC[C@@]4(C)[C@]3(C)CC[C@@H]12` is -7.45%; for `NCCNCCNCCNCCN` it is 14.5% [at 11.5 µM]; for `CCCNC(C)C(=O)Nc1c(C)csc1C(=O)OC` (stereo unspecified) it is 12.3%.
For the molecule `CC(C)C(=O)c1c(C(C)C)nn2ccccc12`, the “activity change, negative = inhibition” value is 31.4%.
The figure for `O=C(O)CC(O)C(=O)O` (stereo unspecified) is -25.8%; for `CC[C@@]1(c2ccccc2)NC(=O)N(C)C1=O` it is 20.9%; for `CC1(C)O[C@@H]2[C@@H](CO[C@@]3(COS(N)(=O)=O)OC(C)(C)O[C@@H]23)O1` it is 0.16%.
The figure for `CN1C(=O)CC(C)(c2ccccc2)C1=O` (stereo unspecified) is 4.12%; for `CCOC(=O)[C@H](CCc1ccccc1)N[C@@H](C)C(=O)N1C(=O)N(C)C[C@H]1C(=O)O` it is -5.89%.
The figure for `COC(=O)c1cc(S(N)(=O)=O)ccc1OC` is -13.2%; for `NC(CSCC(=O)O)C(=O)O` (stereo unspecified) it is 9.66%.
Turning to `CC(C(=O)O)c1cccc(Oc2ccccc2)c1` (stereo unspecified), the “activity change, negative = inhibition” value was -10.6%.
In the case of `CC(C)(C)NCC(O)COc1cccc2c1CCC(=O)N2` (stereo unspecified), the “activity change, negative = inhibition” value was 16.6%.
For `Cc1cc(NC(=O)C2=C(O)c3ccccc3S(=O)(=O)N2C)no1`, the “activity change, negative = inhibition” value is 1.33%.
Next, `CCN[C@@H]1C[C@H](N)[C@@H](OC2OC(CN)=CCC2N)[C@H](O)[C@H]1O[C@H]1OC[C@](C)(O)[C@H](NC)[C@H]1O` (stereo partly specified): 12% [at 0.91 µM].
